Screening results: PubChem BioAssay, several laboratories
Only some compounds are listed: those with a hit (about 2.8% of all), similar ones and a draw of the others.
JMJD2C inh: inhibitors of human GASC-1 (JMJD2C) demethylase; Q9H3R0; AID 2099; GST-JMJD2C(1-420) H3K9me3 demethylation, DELFIA europium; inhibition, % at 2.35 µM; 0.069% of 330,000 active;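 active means more than half of a compound's replicate wells show inhibition beyond 50%, single wells judged on their own value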;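 further: signal counts dimethyl H3K9 product captured on neutravidin plate; 0% = median of DMSO wells and 100% = 0.3 times that DMSO median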
KLK7 zymogen act: proKLK7 (human) activation, primary screen | purified proKLK7, EDANS-DABCYL substrate fluorescence; 100% is mature enzyme control, 0% vehicle | activation, % at 7 µM | AID 652039 | P49862 | 0.9% of 370,000 active;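 active means activation above the mean of all tested compounds plus 3 SD, computed per campaign excluding outliers beyond control limits, cut at about 13% in these data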
PP1 inh: blocks human PP1-alpha phosphatase, a PP5 counter-screen | inhibition, % at 6.7 µM | purified PP1alpha, OMFP fluorescence | AID 2235 | 0.9% of 320,000 active;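 active means inhibition above the mean inhibition of all tested compounds plus 3 SD, computed separately for each screening campaign, cut at about 15% in these data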
Rev-erbA mod: modulators of human Rev-erb alpha DNA binding; P20393; Rev-erbα–FITC-DNA binding, fluorescence polarization, 90 min; activity, % at 10 µM; 0.79% of 370,000 active; AID 1259318;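 active means activity above about 14%, limit read from the data; passing the limit was not always enough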;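 further: 0% = DMSO wells with 35 nM protein and 100% = DMSO wells with 750 nM protein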
Target sequence (P20393 whole entry, looked up): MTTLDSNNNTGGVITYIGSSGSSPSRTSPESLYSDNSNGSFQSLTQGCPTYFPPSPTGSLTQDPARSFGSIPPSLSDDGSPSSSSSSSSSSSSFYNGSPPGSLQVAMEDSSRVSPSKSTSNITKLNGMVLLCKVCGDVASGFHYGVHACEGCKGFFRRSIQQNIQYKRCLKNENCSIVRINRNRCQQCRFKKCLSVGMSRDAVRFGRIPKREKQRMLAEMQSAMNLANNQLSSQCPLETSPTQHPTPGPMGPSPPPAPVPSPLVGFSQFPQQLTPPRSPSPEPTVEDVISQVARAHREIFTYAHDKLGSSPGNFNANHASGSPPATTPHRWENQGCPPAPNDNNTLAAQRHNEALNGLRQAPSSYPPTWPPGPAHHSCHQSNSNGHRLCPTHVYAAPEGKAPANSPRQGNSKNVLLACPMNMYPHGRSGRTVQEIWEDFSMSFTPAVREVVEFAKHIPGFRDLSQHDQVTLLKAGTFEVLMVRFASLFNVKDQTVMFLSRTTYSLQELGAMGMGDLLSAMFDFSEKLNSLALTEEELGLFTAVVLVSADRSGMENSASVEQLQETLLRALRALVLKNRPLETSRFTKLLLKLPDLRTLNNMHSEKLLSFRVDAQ
PG9 binder: small molecules binding HIV-1 gp120 antibody PG9 | TR-FRET gp120-PG9 antibody binding | inhibition, % at 6.7 µM | 0.43% of 360,000 active; in the data active means inhibition above about 8.5%
PP5 inh: blocks human protein phosphatase 5 activity; P53041; purified PP5c, OMFP substrate fluorescence; inhibition, % at 6.7 µM; 0.18% of 320,000 active; AID 1987;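 active means inhibition above the campaign's mean inhibition across all tested compounds plus 3 SD, cut at about 9.5% in these data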;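 further: 0% = DMSO only and 100% = 100 µM cantharidin control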
Rev-erbA confirm: confirmation of modulators of human Rev-erb alpha DNA binding; 61% of 3,000 active; shares compounds with Rev-erbA mod; activation, % at 25 µM; Rev-erb alpha FITC-DNA binding, fluorescence polarization, 90 min; AID 1259319;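 active means activation at or above a set limit, or at least 3 SD above the negative control mean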;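 further: 0% = 35 nM protein with DMSO and 100% = 750 nM protein high control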
RORg counter: RORgamma DNA-binding activity, dose-response counter-screen | shares compounds with Rev-erbA mod | purified RORgamma protein-FITC-DNA binding, fluorescence polarization | IC50, µM | 8% of 910 active | AID 1259320;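 active means Compounds whose fitted half-maximal concentration for disrupting protein-DNA binding is below 10 micromolar; the record names Rev-erb in its text, so the target is in doubt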
An asterisk follows results filed as active; i = inactive; / = no result shown.

SMILES	JMJD2C inh	KLK7 zymogen act	PP1 inh	Rev-erbA mod	PG9 binder	PP5 inh	Rev-erbA confirm	others
Cc1cc(C)c2c(N)c(C(=O)N/N=C/c3cccs3)sc2n1	-7.4	-8.6	-1.6	80.0*	2.4	0.7	54.1*	RORg counter=>40
COc1ccc2[nH]c3c(=O)n(Cc4ccc(C(=O)N5CCCCCC5)cc4)c(=S)[nH]c3c2c1	4.1	-0.3	-5.0	40.8*	1.4	-2.9	28.7*
CCC(C)N(C(=O)CSc1nnc(-c2cccnc2)n1C1CCCCC1)C(C)CC (centres undefined)	/	0.4	/	-5.9	/	/	/
O=c1c2sc3nc(N4CCOCC4)c4c(c3c2ncn1C(c1ccccc1)c1ccccc1)CCCC4	/	-0.3	/	29.6*	1.0	/	26.8*
Cc1ccccc1NC(=O)CSc1nc2cc3c(cc2cc1C)CCC3	-2.6	0.6	0.0	102.0*	-1.6	-2.1	23.4*
COc1ccccc1C=C(C(=O)c1ccccc1)c1ccccc1	/	0.2	/	18.1*	-2.5	/	5.5
C[C@H]1[C@@H](NCC2CCCCC2)CC[C@@]23CCCN2C(=O)CCC[C@@H]13	/	/	/	-1.8	/	/	/
Cc1nn(Cc2ccccc2Cl)c2sc(C(=O)Nc3nccs3)cc12	6.4	-1.6	2.1	14.8	5.1	1.7	/
CCN(C(=O)CCc1cn(CC)c2ccccc12)c1ccc(Oc2cccnc2)cc1	/	1.0	/	0.8	1.5	/	/
Cc1ccc(NP(=O)(c2ccc(N(C)C)cc2NC(=O)c2cccs2)N2CCOCC2)cc1 (centres undefined)	6.8	-0.5	1.9	24.0*	0.0	5.6	13.0
CCOC(=O)c1c(C)c(C#N)c2c3ccccc3ccn12	20.8	0.4	-1.8	57.5*	-1.5	3.1	17.4*
CCOC(=O)c1cnc2c(cnn2C)c1NCc1ccc(OC)cc1	1.2	0.7	2.6	27.5*	0.6	-1.2	22.0*
COc1ccccc1N1CCN(C(=O)C2CC=CCC2C(=O)O)CC1 (centres undefined)	-14.5	-0.4	-1.6	-1.7	-0.1	-0.7	/
COC(=O)c1cccc(Cn2ccc3ccc(-c4ccc5ccn(C(=O)c6cccc(OC)c6)c5c4)cc32)c1	/	-8.1	/	38.6*	/	/	53.9*	RORg counter=i
COc1ccccc1/C=C/C(=O)OCC(=O)Nc1ccc2c(c1)OCCO2	/	0.1	-3.4	-2.8	-0.6	0.9	/
O=C(NCc1ccc(-c2nc3ccccc3s2)cc1)c1ccc(Br)o1	-1.1	0.2	0.5	20.6*	-5.3	0.5	13.1
c1ccc(N(c2ccccc2)c2nc(N3CCCC3)nc(-n3ccnc3)n2)cc1	-9.5	0.6	14.4	37.4*	-0.9	4.3	57.5*	RORg counter=8.46*
CCN(CC)S(=O)(=O)c1ccc2[nH]cc(C(=O)NCCN3CCCCC3C)c(=O)c2c1 (centres undefined)	2.8	-7.3	-4.9	-3.9	-1.1	-0.6	/
Fc1ccc2nc(-c3ccc(CN4CCC(c5nc6ccccc6[nH]5)CC4)cc3)c(-c3ccccc3)nc2c1	/	-8.0	/	-1.4	-2.2	/	/
COc1ccc(NC(=O)NNC(=O)c2cc3ccccc3cc2O)cc1	15.0	-4.5	8.4	45.5*	-1.2	1.3	29.6*	RORg counter=>40
CCc1cc2ccc(OC)cc2nc1SCC(=O)Nc1cc(C)on1	2.0	1.1	0.9	75.5*	1.3	1.2	56.9*	RORg counter=>40
O=C1c2ccccc2C(=O)N1c1ccc(Br)c2cccnc12	11.3	1.5	0.9	1.6	1.4	-1.1	/
c1coc(-c2nc3c4ccccc4ccn3c2Cc2ccsc2)c1	/	0.1	/	7.2	-1.1	/	/
COC(=O)C1=C(C)N(Cc2cccc(C(F)(F)F)c2)C(=NCC2CC2)NC1c1cccc(Cl)c1 (centres undefined)	/	-0.1	/	-0.1	2.2	/	/
Cc1ccc(C)c(NC(=O)CSc2nc3ccccc3nc2N2CCOCC2)c1	-0.3	-0.6	-2.3	32.2*	-1.8	2.6	24.5*
SMILES	JMJD2C inh	KLK7 zymogen act	PP1 inh	Rev-erbA mod	PG9 binder	PP5 inh	Rev-erbA confirm	others
CC1CCN(CCCNS(=O)(=O)c2cc3c(cc2Br)CCN3C(=O)C2CC2)CC1	/	0.1	/	-5.2	/	/	/
O=C(C1CCC1)N1CCc2cc(S(=O)(=O)N3CCN(c4ccccc4F)CC3)ccc21	/	0.2	/	-11.7	/	/	/
CC[C@@H](CCCc1ccccc1OC)CCS(=O)(=O)C(C)(C)C	/	-0.1	/	-8.0	/	/	/
Cc1cccc(Cn2cc(COC(=O)NCCc3ccccc3)nn2)c1	/	-0.7	/	3.0	/	/	/
CCOc1ccc(-c2csc(NC(=O)c3cccc(N4C(=O)CCC4=O)c3)n2)cc1	1.1	0.7	-2.0	24.2*	1.2	1.8	14.3*
COc1ccc(-c2nc(N)ncc2Oc2ccccc2Br)c(O)c1	2.1	-6.9	-2.6	103.6*	-0.6	-0.2	80.5*	RORg counter=>40
Cc1cc2cc3c(cc2nc1SCC(=O)N1c2ccccc2CC1C)OCO3 (centres undefined)	-2.9	-0.1	5.0	6.9	-4.6	0.8	/
O=C(CN1C(=O)c2cccc3cccc1c23)N1CCN(c2cccc(Cl)c2)CC1	0.1	-0.1	0.3	49.4*	1.0	-0.2	27.1*
COC(=O)c1cccc(Cn2ccc3ccc(-c4ccc5ccn(C(=O)c6ccc(C)cc6)c5c4)cc32)c1	/	-23.9	/	45.8*	/	/	63.9*	RORg counter=>40
CN1C2=N[C@@H](c3ccc4ccccc4c3)CC(=O)N2/C(=C\c2ccccc2)[C@H]1c1ccccc1	/	/	/	-1.5	/	/	/
O=C(O)CCN1C(=O)c2ccc(NC(=O)c3cccs3)cc2C1=O	-2.3	-101.0	-2.2	-0.8	2.2	-1.8	/
Cn1cc(Cl)c(-c2n[nH]c(=S)n2-c2ccc(F)cc2)n1	-5.7	-0.2	4.4	-4.7	0.0	-0.6	/
CC(C)CC1NC(=O)c2cc3ccccc3cc2-n2c1nc1ccc(Cl)cc1c2=O (centres undefined)	/	-0.2	/	15.7*	-0.5	/	0.8
CCOC(=O)c1c(C)nc2c3ccccc3ccn12	2.1	-0.9	-7.3	-0.5	2.9	0.2	/
CCc1cc2cc(C)cc(C)c2nc1SCC(=O)N1CCCC1	-3.1	0.6	-2.7	58.1*	1.2	-0.1	41.4*	RORg counter=>40
Cc1cc(NC(=O)c2ccccc2F)nc2c1c(=O)oc1ccccc12	-0.7	-0.6	-0.4	31.8*	2.2	-2.4	5.2
CC(=O)c1ccccc1NC(=O)c1cc(S(=O)(=O)N2CCOCC2)ccc1N1CCCC1	-60.6	-1.0	-2.4	144.2*	0.7	-0.7	145.0*	RORg counter=>40
COc1ccc(C2/C(=C(/O)c3ccc(F)cc3)C(=O)C(=O)N2CCCN(C)C)cc1 (centres undefined)	/	0.0	/	-0.8	-1.5	/	/
CC(NC(=O)c1ccc(N(C)C)cc1)C1CC2CCC1C2 (centres undefined)	/	0.7	/	31.5*	-1.5	/	18.3*
O=c1[nH]c(CN2CCN(c3ccccc3Cl)CC2)nc2ccsc12	-2.5	-0.9	2.3	-0.8	1.1	-0.4	/
